High-throughput results as filed in PubChem BioAssay.
OvCa metastasis – blocks SKOV3ip1 adhesion and invasion in omental model; SKOV3ip1-GFP adhesion/invasion on 3D omental model, fluorescence; Potency, µM (titrated, usually from 45.8 µM), for inactives: at the top dose activity change, negative = inhibition, most hits filed as inhibitors; actives 0.1% (n = 46,000);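 further: potency means the concentration at half of the fitted maximal effect; plate controls were DMSO wells for no effect and tomatine positive control wells for full effect; nearly all actives have a fitted effect of over 65% in size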
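Adhesion/invasion was scored as fixed GFP-labeled SKOV3ip1 cell counts (488/509 nm), normalized to DMSO and tomatine controls. Cancer cells in serum-free medium, with four compound doses (0.36-46 umol/L), sat 2 hr at RT then 16 hr at 37 C on a 48 hr fibroblast/mesothelial/ECM culture.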
NTMT1 inhibitor – NTMT1 methyltransferase inhibition. Q9BV86. NTMT1 MTase-Glo SAH luminescence, purified enzyme. Potency, µM (top dose mostly 114 µM), for inactives: at the highest dose activity change, negative = inhibition, actives largely listed as inhibitors. actives 2.5% (n = 59,000). AID 1645870;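 further: potency means the concentration at half of the fitted maximal effect; plate controls were DMSO vehicle for no effect and no enzyme for full effect; nearly all actives have a fitted effect of over 65% in size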
Target sequence (Q9BV86 whole entry, looked up): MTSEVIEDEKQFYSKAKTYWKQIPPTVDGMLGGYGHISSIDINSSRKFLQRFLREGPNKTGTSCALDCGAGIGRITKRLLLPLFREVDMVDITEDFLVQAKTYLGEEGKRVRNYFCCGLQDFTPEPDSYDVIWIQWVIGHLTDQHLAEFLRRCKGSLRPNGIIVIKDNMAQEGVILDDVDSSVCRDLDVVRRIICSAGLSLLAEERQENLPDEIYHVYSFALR
p53null 39C kill – kills p53 null cells at the nonpermissive temperature | H1299 p53-null (neo) cells, 39C, ATPlite viability, 24 h | Potency, µM (doses to about 46.1 µM), inactives show at the top dose activity, negative = cell killing, actives largely listed as cytotoxic | actives 0.97% (n = 55,000);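 further: potency means the concentration at half of the fitted maximal effect; 0% = DMSO only and -100% = full killing by 100 µM tamoxifen; nearly all actives have a fitted effect of over 50% in size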
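Concentration-response (up to 46 uM) was run for 24 h at the nonpermissive 39C on H1299-p53A138V or H1299-neo cells. ATP content was measured with ATPlite luminescence. AC50 values were Hill-modeled after normalizing between DMSO and 100 uM tamoxifen killing.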
GPR32 ag – activates human resolvin D1 receptor GPR32. O75388. CHO-K1 GPR32 beta-arrestin PathHunter luminescence, 90 min; zero percent set by DMSO-only wells. activation, % at 76.9 µM. actives 2.5% (n = 48,000);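 active means activation of at least 60% and not above a set upper limit, about 1 call in 100 departs from these limits; inconclusive means activation of 40% to 60%, or above that upper limit; inactive means activation under 40%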; further: 0% is about no effect
Target sequence (O75388 whole entry, looked up): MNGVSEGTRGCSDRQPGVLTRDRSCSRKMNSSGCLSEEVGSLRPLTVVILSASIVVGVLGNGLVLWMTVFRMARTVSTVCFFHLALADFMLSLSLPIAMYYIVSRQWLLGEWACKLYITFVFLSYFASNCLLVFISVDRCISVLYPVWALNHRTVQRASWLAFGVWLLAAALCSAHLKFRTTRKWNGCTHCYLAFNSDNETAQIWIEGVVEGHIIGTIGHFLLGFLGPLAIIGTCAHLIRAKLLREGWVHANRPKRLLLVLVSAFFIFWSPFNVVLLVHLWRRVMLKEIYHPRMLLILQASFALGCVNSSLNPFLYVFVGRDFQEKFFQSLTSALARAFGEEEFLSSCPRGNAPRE
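Agonism was scored by beta-Gal fragment complementation (chemiluminescent read, 1 h detection at ambient temperature) reporting beta-arrestin binding to GPR32 in engineered CHO-K1 cells. Compound treatment lasted 90 min at 37 C, normalized to a DMSO basal control.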
GALC G270D act – enhancers of human galactocerebrosidase G270D mutant activity in cells; P54803; 145M-Twi-hGALC-G270D cells (Twitcher mouse brain line with human GALC G270D), HMU-beta-Gal fluorescence, 48 h; Potency, µM (series often up to 57.5 µM), most hits filed as activators; actives 0.1% (n = 45,000); AID 1159614; further: potency means the concentration at half of the fitted maximal effect; 0% is about no effect; nearly all actives have a fitted effect of over 65% in size
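Brain-derived Twitcher mouse 145M-Twi cells stably expressing human GALC-G270D or wild-type GALC, treated live, then residual GALC activity read by fluorescence of HMU-b-Gal substrate (0.1 mM final) in citrate-phosphate buffer pH 5.2 with sodium taurocholate. Signal increase indicates enhancement.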
p53null 32C tox – kills p53 null cells at the permissive temperature. H1299-neo p53 null cells, ATP luminescence, 24 h, 32C. actives 0.62% (n = 55,000). Potency, µM (highest dose often 46.1 µM), without a hit: at the top dose activity change, negative = cytotoxicity, most hits filed as cytotoxic. AID 903;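 further: potency means the concentration at half of the fitted maximal effect; 0% = DMSO only and -100% = full killing by 100 µM tamoxifen; nearly all actives have a fitted effect of over 55% in size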
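AC50 values derive from Hill modelling of qHTS concentration-response data (up to 46 uM) in H1299-neo cells. Cells were treated 24 h at 32C following overnight attachment at 37C; viability was read as cellular ATP.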
Numbers without * were called inactive; i = inactive; ? = inconclusive; . = no result shown; ! = not confirmed by another sample; [ ] = remark or other dose. Hits are enriched below; roughly 4% of the tested compounds scored in any of these assays. Unless noted, the call rests on the fitted dose curve; in most records, active means well fitted curve in the direction sought with a large enough effect; inconclusive means small, poorly fitted or top-dose-only effect, or another doubt; inactive means no such curve, though single readings can be large; an effect the other way counts as inactive or inconclusive.

SMILES | OvCa metastasis | NTMT1 inhibitor | p53null 39C kill | GPR32 ag | GALC G270D act | p53null 32C tox
Cc1ccc2c(CNCCc3ccccc3)c(C(=O)O)n(Cc3ccccc3C)c2c1 | -9% | -4% | -3% | 66* | i | 12%
COc1ccccc1NC(=O)COc1ccc(-c2nn(C)c(=O)c3ccccc23)cc1 | i | 0% | ? | 95* | i | 19%
Cc1ccc(-c2csc(=Nc3ccccc3)n2CCCO)cc1 | 4% | -5% | -32% | 86* | i | -8%[9.22 µM]
CCN(CC)CCCNC(=O)c1nn(-c2ccc(C)cc2)c(=O)c2c1c1ccccc1n2C | i | -7% | 20% | 1 | i | 4%
Cc1ccccc1-c1nc(CS(=O)(=O)CC(=O)NCCCc2ccccc2)c(C)o1 | 5% | ? | -1% | 80* | i | -6%
CCN(CC)c1cc(C)c2cc(NC(=O)c3cccc(F)c3)ccc2n1 | -6% | ? | -2% | 92* | i | -1%
CCOCCn1ccc2c(OCC(=O)Nc3cccc(F)c3)cccc2c1=O | 5% | 13% | 22% | 77* | i | 4%
O=C(Nc1cccc(C(=O)N2CCCCC2)c1)c1nsc2ccccc12 | 1% | ? | 10µM* | 5 | i | ?
Cc1ccc(NC(=O)CCS(=O)(=O)c2ccc(Br)s2)c(Br)c1 | 2% | -8% | -28% | 71* | i | 3%
FC(F)(F)c1ccccc1-c1nc(NCc2ccc(-c3cccnc3)cc2)c2ccccc2n1 | . | 11% | . | . | . | .
O=C(Nc1cccc(C(F)(F)F)c1)c1ccccc1NCc1ccncc1 | . | -19%[57.5 µM] | . | . | . | .
O=C(O)c1ccc(O)c2ncc(N3CCCN(CCCc4ccncc4)CC3)cc12 | . | 3% | . | . | . | .
O=S(=O)(Nc1nc2ccccc2s1)c1ccc(NCc2ccc(Br)cc2O)cc1 | . | 28µM* | . | . | . | .
Cc1cc(C)cc(NC(=O)c2cc(S(=O)(=O)N3CCCCCC3)cn2C)c1 | 11% | 13% | -3% | -27 | i | 0%
CCOc1ccccc1C(=O)Nc1cc2c(cc1N1CCCCC1)n(C)c(=O)n2C | i | . | ? | 70* | . | -14%
COc1ccc(CCNC(=O)c2ccc3c(c2)nc2n3CCCCC2)cc1OC | i | 1% | -1% | -14 | i | -13%
CC(C)C[C@@H]1NC(=O)[C@@H](Cc2ccccc2)NC(=O)C(CCCCCC(=O)C2CO2)NC(=O)[C@@H]2CCCCN2C1=O (stereo partly specified) | . | -9%[29.8 µM] | . | . | . | .
Cc1cc(NC(=O)CCc2nc3cccnc3n2-c2ccccc2)ccc1Br | -9% | -7% | -11% | 66* | i | -20%
Cc1nc2c(-c3ccc(F)cc3)c(C)nn2c(C)c1CCC(=O)NCc1ccc(Cl)cc1 | i | 7% | 6% | 18 | i | 0%
COc1ccc(NC(=O)[C@H]2O[C@@H]3OC(C)(C)O[C@@H]3[C@H]3OC(C)(C)O[C@H]32)c(OC)c1 | 7% | 5% | -2% | 97* | i | -2%
Cc1ccc(NCc2cccn2-c2nnc(N3CCC(C(=O)NC(C)C)CC3)s2)cc1 | i | 89µM* | 0% | -22 | i | 8%
Cc1nc(NC(=O)N2CCC[C@@H]2C(N)=O)sc1-c1ccnc(C(C)(C)C(F)(F)F)c1 | -11% | 30µM* | . | . | . | .
COc1cc(NC(=O)c2cc3ccccn3n2)cc(OC)c1OC | 1% | . | -4% | 2 | . | -16%
O=C(CSc1nc2cc3ccccc3cc2[nH]1)Nc1ccc(F)cc1 | -8% | 9% | ? | 65* | i | 7%
CCc1ccc(NC(=O)c2cc3ccccn3n2)cc1 | i | -2% | 7.9µM* | 35 | i | 10µM*
SMILES | OvCa metastasis | NTMT1 inhibitor | p53null 39C kill | GPR32 ag | GALC G270D act | p53null 32C tox
CN(C)c1cc(NC(=O)CNC(C)(C)C)c(O)c2c1C[C@@H]1C[C@H]3[C@H](N(C)C)C(=O)C(C(N)=O)=C(O)[C@@]3(O)C(=O)C1=C2O | 0% | 40µM* | . | 0 | i | .
CCC(Oc1ccccc1)C(=O)N1CCN(Cc2cc(=O)n3nc(-c4cccc(C)c4)sc3n2)CC1 (stereo unspecified) | 4% | -9% | -7% | 61* | i | -1%
Cc1cccc(Oc2ccc3c(c2)Oc2ccccc2NC3=O)c1 | i | ? | -31% | 95* | i | ?
COc1cc2c(Nc3ccc(NC(=O)c4ccccc4)cc3)ncnc2cc1OCCCN1CCOCC1 | -5% | -9% | . | . | . | .
COc1ccc(Nc2nc3ccccc3nc2NS(=O)(=O)c2ccc(C)cc2)c(OC)c1 | -9% | 14% | -5% | -9 | i | 2%
CN1C[C@H](C(=O)N[C@]2(C)O[C@@]3(O)[C@@H]4CCCN4C(=O)[C@H](Cc4ccccc4)N3C2=O)C[C@@H]2c3cccc4[nH]cc(c34)C[C@H]21 | . | 24%[57.5 µM] | . | -18 | i | .
CC(=O)SCC(=O)c1ccc(NS(=O)(=O)c2ccc(OCCCN(C)C)cc2)nc1 | . | 1%[57.5 µM] | . | . | . | .
CCOc1ccc(CCNC(=O)c2cccc(C(=O)c3ccccc3)c2)cc1OCC | . | 5% | . | . | . | .
COc1cccc(C2N(c3ccc(Cl)cc3)C(=O)C3CCCN32)c1 (stereo unspecified) | . | . | 0% | . | . | 0%
O=C(NC1CCCC1)c1c[nH]c2ccc(S(=O)(=O)Nc3cccc(C(F)(F)F)c3)cc2c1=O | i | 12% | 8% | 82* | i | 15%
CC(C)CCOc1ccc(C2N=C(N)Nc3nc4ccccc4n32)cc1 (stereo unspecified) | 13µM* | -5% | . | ? | i | .
C=C(CC)C(=O)c1ccc(OCC(=O)O)c(Cl)c1Cl | . | -9%[57.5 µM] | . | 90* | i | .
CC1CC(=O)C2=C(C1)C1OC1C1(O)C2C(=O)c2cccc(O)c2C1O (stereo unspecified) | . | 3%[29.8 µM] | . | . | . | .
COc1ccc(Cl)cc1C(=O)Nc1nc(-c2ccccc2)cs1 | . | 6%[57.5 µM] | . | . | . | .
Cc1oc(-c2cccc(Cl)c2)nc1CN1CCCC(C(=O)NCc2ccc(F)cc2)C1 (stereo unspecified) | 17% | ? | ? | 70* | i | -1%
Cc1ccccc1CCNC(=O)c1ccc2c(c1)nc1n2CCC(C)C1 (stereo unspecified) | i | -13% | ? | -10 | i | 10µM*
COCCNC(=O)c1ccc2nc(CCc3ccccc3)oc2c1 | -9% | 89µM* | -5% | -4 | i | -2%
CCOc1ccc(C(=O)Nc2ccc(-c3nc4ccccc4[nH]3)cc2)cc1 | . | -1% | . | . | . | .
CCC(CC)C(=O)Nc1nnc(SCc2cc(=O)c3ccccc3[nH]2)s1 | i | ? | 4% | 99* | i | 8%
COc1cccc(-c2nn3c(=O)cc(CN4CCN(C(=O)/C=C/c5ccccc5)CC4)nc3s2)c1 | i | 8% | -14% | 46 | i | 32%
O=c1c2ccc([N+](=O)[O-])cc2nc2sc(Nc3ccc4c(c3)CCC4)nn12 | . | 9% | . | . | . | .
CC(C)CCNc1ncccc1C(=O)N1CCN(Cc2ccccc2)CC1 | . | 4%[57.5 µM] | . | . | . | .
